Source: the supplement of paper PMC11417369
The full ranking holds about 25,000 sequences; the median of “ln(normalized median fluorescence intensity)” is about 9.7, and the highest 2% start at about 11. What follows is part of a selection rich in the highest values, with near analogues and random picks from the rest.

test system: PfAP2-HC AP2 domain (GST-tagged); assay: gcPBM binding intensity (ln(normalized median fluorescence intensity)); higher = stronger DNA binding
In short: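 Probes on an Agilent 4 × 180k array were primer-extended, double-stranded and 36 bp long, taken from intergenic genomic regions, with negative controls added. GST-tagged P. falciparum DNA-binding domains from E. coli, about 25 μg on average, were applied to the array for 1 h in 1× PBS containing 1% milk, 0.2 mg/ml BSA, 0.5% salmon testes DNA and 0.03% Triton X-100. Binding intensity, obtained after Alexa488 anti-GST antibody detection and a 488 nm scan, is the highest Masliner-normalised natural-log median intensity across replicate spots of either probe orientation.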

Sequence | gcPBM binding intensity (ln)
TTTGTTTGTAAAATGTTGCACTTTCTTTTGCTGATA | 9.66
CATATATGTGATAACACGCACACAAATGTATAGAAT [CACACA_site2594] | 10.4
ACAAAGTTTATAGAACGTACATACTTACACATATTT [XGTACX_site556] | 9.73
AAAAAAAAAAAAAAAAGTACTAATTGAATATTAAAC [XGTACX_site3383] | 9.44
TAAGAAATAAATAGTACACACATAGACACCCACCCA [CACACA_site8429] | 11.3
AAAAAAAAAAAAAACACACACATACAGACAAAAATG [CACACA_site83] | 11.5
AGAAAAGAGAAATGGGCACACACACCCATATTATAT [CACACA_site8433] | 10.1
AACATTATAAGACACACACACACATATATAAATATA [CACACA_site6622] | 11.2
ATAAAAATGGTGTTAACACACACATATATATATATA [CACACA_site8089] | 9.83
AAATCATGTTGAAGGGGTACAAAATATGTAATGTTG [XGTACX_site6222] | 9.82
AAAAAATTATATAAATGTACATTTTGGCTAGACATG [XGTACX_site5977] | 9.71
CAATATAAAAAACACACGCACACAAAAAAAAAAAAA [CACACA_site3521] | 10.3
AAGGACAACAAACAAACACACACAAAAAAAAAATAA [CACACA_site9263] | 10.2
TTTAATAATATAATGTGTACTTAAAAATTTATATAT [XGTACX_site5821] | 9.44
TACATTCGGAGTAAAAAAAAATTTATACAATTACTT [XGTACX_negctrl_site29] | 9.44
ACAAATAAATAAAAAACACACACAAATAAATAAATA [CACACA_site8708] | 10.6
CATATACATAGACACACACACACATAAATAAATATA [CACACA_site6749] | 10.4
TAAATTTATAGACACACACACATATAAATAAATATA [CACACA_site6530] | 10.8
GGAATAACCAGACACACACACACATATAAATATGTA [CACACA_site7632] | 11.2
ATTATTTAAAAAAAATGTACATAATAAATATGAACG [XGTACX_site4010] | 9.58
TAAAAAAAAAAAAATACACACACACCGATATATATA [CACACA_site8498] | 10.7
AAGTTCAAAATAAATGGTACAGAAGTATATATATCA [XGTACX_site174] | 9.75
TTTATTAAGAAACACACACACACACCCAAAATAAAA [CACACA_site242] | 10.5

Sequence | gcPBM binding intensity (ln)
AAAAAAAAAAAAAACACACACACACCCACATATACA [CACACA_site2663] | 10.6
TATAGATGTATGTACATACACACATATATAAATAAA [CACACA_site1789] | 10
ACAAAAAAAATAAGCACACATATATATATATATATA [CACACA_site816] | 9.91
ATAAATAAATAAATAAATAAATAAATAAATATATAT [CACACA_negctrl_site1728] | 9.74
AATATATACATATATACACACACATATATATATATA [CACACA_site8907] | 10.2
TATTTATACACGCACACACACTTATACATTTATATA [CACACA_site7543] | 10.8
TTTTTTTTTTGATGTTGTACATATATACTATATAAT [XGTACX_site1332] | 9.65
AAATTTGGCAAACACACACACACACCCACACCCACA [CACACA_site8095] | 11.4
TTGGCATACGGACACACACACACACCCAGACATATA [CACACA_site4492] | 10.4
AAAAATAAAAGGTGTGCACACAAAAATATATATATA [CACACA_site8507] | 10.5
AAGCATTTTTTTTAAAGCCTGTTCATCATCCTTACC [CACACA_negctrl_site129] | 9.44
ACCATATAAATAAACACACACACACCCATATATATA [CACACA_site2321] | 10.6
ACATATACAAAACACACACACAACGTTTTAATAAAT [CACACA_site1979] | 10.7
AAATAATATAAACATACACACACACCGATATATATA [CACACA_site8945] | 10.7
TTCAAAAATATATAATGTACACAAATATAAAAGAAT [XGTACX_site1944] | 9.81
TATAAACACCCATATAAACACACATACATACATACA [CACACA_site8791] | 10.2
AAAAAAAAAAATATAACACACAACAAAAAAATATAT [CACACA_site1753] | 10.4
CAGCTCTTAAGAATTACACACATATACACATATATA [CACACA_site7524] | 9.95
TATATATATATATACACACACACACCGATATATATA [CACACA_site8813] | 10.5
TTATTAAGTAAATCACATTTAATTTTTTTTTTTTTT [CACACA_negctrl_site1280] | 9.27
AAAAAAAAAAAATATACACACACACCGACACATAAA [CACACA_site9270] | 10.9
TCAACAAATAAACTTTGTACATATATACAAAATATA [XGTACX_site4447] | 9.53
TTAAAATATACATAAACACACACAAAACGTTTAAGA [CACACA_site8267] | 10.4

Sequence | gcPBM binding intensity (ln)
ATACATATTCTTATTTGTACTTATTATAAAATGGTC [XGTACX_site6584] | 9.56
TATAAATATGTATATGCATGTGGAATATATAATTAA [TGCATGCA_site226] | 9.69
CACACCACCAACAAAAGTACATACATATATATATAT [XGTACX_site5781] | 9.82
AAAAATTTGGCATACACACACACACCGACACAGACA [CACACA_site4489] | 10.5
TAATATATAACGTGCACACACACATTTACGTATGAA [CACACA_site1832] | 10
GGGGACGCGGGTGGGGGTACTCACACTATGCAAAAT [XGTACX_site7745] | 9.74
AAAAAATATATTAAGGCACACACATACATATATATA [CACACA_site9239] | 10.2
ACATCAAGCAGACACACACACACACGCACACGCACA [CACACA_site6309] | 11.2
GTGTACAGACACAAAATATATACATATATATATATA [CACACA_negctrl_site1796] | 9.51
AAAAAAAAAAAAAACACACACACAAATACAAATGGT [CACACA_site1721] | 10.5
GTATCAAAAGAATACACACACACATACCTATAAATA [CACACA_site7737] | 10.8
GTGTACAAAATATGGTAATAAAGTAGTTACATGAAT [CACACA_negctrl_site1775] | 9.86
ATAAATATAACATATTGTACCCTTAAAAAGGAACAA [XGTACX_site352] | 9.5
AAAAAAAAAAAACACACACACATAGACCTCCAATAG [CACACA_site3562] | 10.3
AACAAATACGAACACACACACACACTAAAAAAAAAA [CACACA_site6386] | 10.8
TATAAATATAAATACACACACACACGCCAAAGCGTA [CACACA_site6181] | 11
TTTTTTTTTTATGGTACACACACGCGTATGGTTGCA [CACACA_site1876] | 10
ATAAATATAGGACACACACACATATTATATATATAT [CACACA_site5658] | 10.5
TATTATATCTTATATGTATATTCCCACAAATTATAT [GTGCAC_negctrl_site362] | 9.59
CACTAAAAGAAACACACACACACACCCATATATATA [CACACA_site4151] | 11
AAAAAAAATACATACACACACACACGCACATATATA [CACACA_site7645] | 11.7
TATATATATATAATTACACACAATGTTCTATATATA [CACACA_site3235] | 9.8
TAATTTTTTAGACACACACACATATAAATATAAATA [CACACA_site6195] | 10.8

Sequence | gcPBM binding intensity (ln)
TATTATTTGAGTAGTTGTACTCATTAATATATAAAA [XGTACX_site3468] | 9.35
ACATATACAAGACACACACACAACGTTTTAATAAAT [CACACA_site7017] | 11.2
TTTTATTTCAATCCACAAGGGATAAAATAAAGTTTT [CACACA_negctrl_site699] | 9.3
TACACCCATGGACACACACACACGCATAAAAAAAAA [CACACA_site4933] | 10.7
AATAAGCATAGACACACACACAAAAAAAAAAAAAAA [CACACA_site6476] | 10.1
TTTCTAATTATTTCCCTTCAAATATATTAATATCGT [CACACA_negctrl_site429] | 9.55
TTATTCTTTTAATATACACACTTTGTCTTTTCGCGC [CACACA_site5525] | 9.9
TGTATATTTGATTCATGTACATATTTTATTTTAACT [XGTACX_site5169] | 9.72
TATTATATTTATTTATGTACACATATACTTAAATAA [XGTACX_site1355] | 9.69
AACGAACACTATTACACACATACATACATATGTATG [CACACA_site1859] | 10.1
AAAAAAAAAAAAAAAAGTACAAATTTAAAAATGTGT [XGTACX_site112] | 9.44
AAAAAAAATACATACACACACACACCCACATATATA [CACACA_site3561] | 10.6
CACTAAAATAAACACACACACACACCGATATATATA [CACACA_site9379] | 10.8
CATATATACACATACACACACACACGGACACGCACA [CACACA_site6910] | 10.5
ATAATATTATGAACCTGTACATAATTTTTCTTTTCT [XGTACX_site3377] | 9.62
ATCATTTGCTCACGCACACACACATAAAAAGAAAAA [CACACA_site4349] | 10.2
TTTCTAAGAAAAAAAAAAAAAAAAAAAAAGATACAA [GTGCAC_negctrl_site525] | 9.24
ATGGTACATACATACACACACACAAAAAAAAAAAAA [CACACA_site1578] | 11.3
TTATGTTGTAAATACACACATACATATACATACACA [CACACA_site733] | 9.91
AATAAATAAAAATTATGTACATATATAAAAAATACA [XGTACX_site8581] | 9.82
